# DAX1 inh-1 = inhibitors of human orphan nuclear receptor DAX1 (NR0B1) | 340,000 tested, 0.99% active | inhibition, % at 6.75 µM | P51843 | HEK293 Gal4-DAX1 luciferase reporter, luminescence;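 active means inhibition above the mean over all tested compounds plus 3 SD, cut at about 4.2% in these data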;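 further: 0% = DAX1-transfected cells with DMSO and 100% = empty-vector control cells with DMSO; inhibition shows as a rise in luminescence from relieved DAX1 repression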
# Target sequence (P51843 207-470 limits assumed): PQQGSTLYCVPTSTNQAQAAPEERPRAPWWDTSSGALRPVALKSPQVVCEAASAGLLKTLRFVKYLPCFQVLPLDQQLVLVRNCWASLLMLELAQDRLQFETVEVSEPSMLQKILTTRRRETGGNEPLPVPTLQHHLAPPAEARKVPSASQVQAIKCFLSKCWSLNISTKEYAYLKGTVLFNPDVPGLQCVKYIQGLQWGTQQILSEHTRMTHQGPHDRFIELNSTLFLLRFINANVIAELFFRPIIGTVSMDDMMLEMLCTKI
# hcDAF-12 act = activators of H. contortus DAF-12 nuclear receptor; AID 652067; HEK293 hcDAF-12 lit1-tk-luc reporter, luminescence; 0% DMSO, 100% Δ7-dafachronic acid; activation, % at 6.8 µM; 370,000 tested, 1.4% active;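 active means activation above the mean of all tested compounds plus 3 SD, cut at about 5.5% in these data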;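 further: 100% = response to 3 µM Δ7-dafachronic acid high control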
# DAX1 inh-2 = inhibitors of DAX1 repression of SF-1 activated StAR promoter. HEK293T StAR-luciferase reporter, SF-1/DAX-1 repression relief. 370,000 tested, 1.1% active. inhibition, % at 6.8 µM. AID 652010;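 active means inhibition above the mean over all tested compounds plus 3 SD, cut at about 3.6% in these data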;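 further: 0% = DAX-1 cells with DMSO and 100% = cells lacking DAX-1 with DMSO; higher inhibition means more luminescence from relief of DAX-1 repression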
# hgDAF12 agonist = agonists of H. glycines DAF-12 nuclear receptor; HEK293 GAL4-hgDAF12 UAS-luciferase reporter, agonist luminescence; normalized to butyrate control; activation, % at 6.8 µM; 370,000 tested, 1.8% active;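 active means activation above a cutoff set at the mean of all screened compounds plus 3 SD, cut at about 10% in these data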;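 further: 0% = DMSO wells and 100% = sodium butyrate wells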
# ssDAF12 agonist = activators of S. stercoralis DAF-12 nuclear receptor | 370,000 tested, 1% active | activation, % at 6.8 µM | HEK293 ssDAF-12/GRIP1 lit1-tk-luc reporter, luminescence; % of 3 µM dafachronic acid response | AID 652126;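 active means activation above the mean over all tested compounds plus 3 SD, cut at about 0.9% in these data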;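 further: 0% = DMSO-only wells and 100% = 3 µM delta7-dafachronic acid wells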
# LXR ag = LXR-beta agonism as hcDAF-12 counter-screen; shares compounds with hcDAF-12 act; HEK293 Gal4-LXR tk-luc reporter, luminescence, 24 h; normalized: DMSO 0%, positive control 100%; activation, % at 6.8 µM; 3,400 tested, under 10 active;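 active means mean percent activation of the reporter above a cutoff set as the average over tested compounds plus their standard deviation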
# hcDAF12 conf = confirmation of H. contortus DAF-12 agonists; HEK293 hcDAF-12 lit1-tk-luc reporter, luminescence; % of Δ7-dafachronic acid response; AID 743032; shares compounds with hcDAF-12 act; 3,400 tested, 61% active; activation, % at 6.8 µM;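 active means mean activation across triplicate tests above the threshold derived from the earlier primary screen, cut at about 5.5% in these data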;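 further: 0% = DMSO only wells and 100% = 3 µM Δ7-dafachronic acid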
# * = called active by the depositor; nt = not tested or not shown. This is a sample that favours compounds with a hit; in the whole collection about 4.1% have one here.
SMILES,DAX1 inh-1,hcDAF-12 act,DAX1 inh-2,hgDAF12 agonist,ssDAF12 agonist,LXR ag,hcDAF12 conf
CCC(=O)Nc1ccc(NC(=O)c2ccccc2)nc1,0.4,7.0*,4.1*,11.3*,1.0*,1.1,3.5
CCOC(=O)C1=C(C(=O)OCC)C2N(Cc3ccc(C#N)cc3)c3ccccc3[C@@]23C[C@@H](C(=O)OC)N(S(=O)(=O)c2ccc(C#N)cc2)C3=N1 (stereo not given in full),nt,-0.8,-0.2,0.4,-1.0,nt,nt
O=C(NCCc1c[nH]c2ccccc12)c1ccc2c(c1)ncn2C1CCCCC1,nt,-0.8,-0.6,2.4,-0.7,nt,nt
O=C(NCc1csc2ccc(Cl)cc12)Nc1ccccc1,1.5,-1.1,0.0,-0.2,-1.8,nt,nt
CNc1c2cccc(C)c2nc2c(C(=O)NCCN(C)C)cccc12,4.2,37.7*,-5.4,9.4,4.1*,-0.3,-3.7
CC(=O)c1c(C)nc(Nc2nc(C)c3cc(C)ccc3n2)nc1C,-0.9,0.1,-0.1,-1.6,-2.3,nt,nt
Cc1cc(C(=O)CN2C(=O)C(=O)N(CC(C)C)C2=O)c(C)n1C1CC1,0.6,2.4,1.7,2.5,-0.6,nt,nt
CCOC(=O)C/C(=N\Nc1ncnc2ccccc12)c1ccccc1,1.1,11.1*,1.6,5.9,0.8,0.0,4.9
O=C1CCC[C@H]2C[C@H](NCc3cccc(I)c3)CC[C@]23CCCN13,nt,-1.6,nt,-3.0,-0.3,nt,nt
O=C(COc1ccccc1C(=O)NCc1ccccc1)Nc1ccc(I)cc1,nt,-2.5,-2.2,-2.0,-1.7,nt,nt
CN(C(=O)COc1cc(=O)n(C)c2ccccc12)c1ccc(Br)cc1,0.6,6.8*,-0.3,0.6,0.4,-0.1,2.8
Cc1nn(C)c(C(=O)NC(=S)Nc2ccccc2O)c1Cl,0.8,6.7*,0.5,1.0,1.4*,-0.1,6.4*
Brc1ccc(-c2nc(-c3ccccn3)no2)o1,-2.9,8.0*,0.7,5.4,-0.1,1.2,10.8*
Cc1ccc(C)c(N=Nc2nc3ccccc3n2C)c1,2.5,12.3*,0.5,8.2,1.2*,1.0,13.3*
O=C(Nc1nccs1)c1cc(Cl)ccc1[N+](=O)[O-],-0.5,1.5,-0.4,2.5,-0.8,nt,nt
NC(=O)C1CCCN(C(=S)Nc2cccc3ccccc23)C1 (stereo not given),0.7,7.7*,0.6,2.2,0.1,-0.3,0.2
CCCCNC(=S)N(CCO)Cc1cc2cc3c(cc2[nH]c1=O)OCCO3,1.7,7.2*,0.1,0.8,-0.7,-0.2,3.2
Cc1ccc(-c2cc(C(=O)n3cnc4ccccc43)c3ccccc3n2)cc1C,0.6,8.1*,3.1,6.6,1.5*,0.3,4.3
Nc1ccn([C@@H]2O[C@H](C(=O)N[C@H](Cc3ccccc3)C(=O)NCc3cccc4c3OCO4)[C@@H](O)[C@H]2O)c(=O)n1,nt,2.4,0.4,2.1,-1.0,nt,nt
Nc1ccc2c(c1)Cc1cc(Cl)c(Cl)cc1-2,1.1,1.0,-0.7,10.4,-0.3,nt,nt
Cc1cc(N=Nc2ccc(C)c(N=Nc3cc(C)c(N)cc3N)c2)c(N)cc1N,1.8,7.3*,1.6,12.7*,0.2,1.7,12.5*
COC(=O)c1cc(Nc2cc(C)c3c(O)cccc3n2)cc(C(=O)OC)c1,2.5,-1.7,-1.4,-1.4,-1.6,nt,nt
Cc1nc(C(F)(F)F)ccc1C(=O)N1CCC1(C)C(=O)NS(=O)(=O)c1ccc(C#N)cc1 (stereo not given),nt,1.5,-0.2,-0.5,-1.5,nt,nt
COc1ccc(C(CNC(=O)c2ccc(NS(=O)(=O)c3ccc(F)c(C)c3)cc2)N2CCCC2)cc1 (stereo not given),1.2,-0.5,3.0,-0.6,-0.4,nt,nt
CNC(=O)CSc1ncnc2c1cnn2-c1ccccc1,0.2,7.4*,0.1,3.2,-0.8,0.0,2.7
SMILES,DAX1 inh-1,hcDAF-12 act,DAX1 inh-2,hgDAF12 agonist,ssDAF12 agonist,LXR ag,hcDAF12 conf
Cc1nc(Nc2ccccc2)sc1C(=O)c1ccccc1,nt,0.1,-0.1,5.9,-1.5,nt,nt
O=C(NCc1ccc(Cl)cc1Cl)Nc1ccccc1,1.0,7.4*,0.9,7.0,-0.9,0.5,3.7
COC(=O)[C@]12C[C@H](CC(=O)NCC3CCCCC3)C(=O)N(Cc3ccco3)C1=C[C@H](C(C)C)O[C@@H]2C1CC1,nt,-0.9,-0.4,-0.9,-2.3,nt,nt
Cn1nc(-c2ccc(S(N)(=O)=O)s2)cc1C(F)(F)F,1.1,-0.1,0.0,2.0,-1.8,nt,nt
CCOc1[nH]n(-c2ccccc2)c(=O)c1C=Nc1ccc(C(=O)OC)cc1,0.7,7.6*,0.3,2.6,-1.1,-0.4,-0.9
COc1ccc(-c2cc(-c3cc(C)ccc3O)[nH]n2)cc1,2.8,7.6*,2.2,7.6,1.2*,0.4,2.9
CCc1nc2oc3ccccc3c(=O)c2c(=O)n1-c1ccccc1,3.2,8.8*,2.2,12.7*,1.2*,0.6,8.7*
Cc1cc2ccccn2c1C(=O)Nc1ccc(Cl)cc1,3.4,8.8*,1.1,10.2,0.3,0.5,9.4*
O=C(NN=Cc1ccccc1Cl)c1cccc2ccccc12,1.7,0.8,-0.3,1.4,-0.4,nt,nt
N#CC1=C(N)Oc2c(ccc3ccccc23)C1c1ccsc1 (stereo not given),-2.9,7.1*,-0.9,11.8*,0.9*,-0.1,3.9
O=C(COc1ccccc1[N+](=O)[O-])OCC(=O)N1CCC(Cc2ccccc2)CC1,-0.7,7.6*,-0.4,-0.8,-1.1,-0.2,2.4
Cc1cc(C)cc(N=Cc2[nH]c3ccc(Br)c(Cl)c3c2O)c1,-1.0,35.4*,-0.6,-3.1,-0.4,-0.3,-0.6
CCN1CCCC1CNC(=O)c1cc2cc(F)ccc2[nH]1 (stereo not given),3.3,11.2*,0.7,4.1,1.2*,-0.1,5.9*
O=C(c1cc2ccccc2oc1=O)N1CCOCC1,2.9,6.7*,2.8,10.7*,0.4,0.8,5.6*
CCC(NC(=O)CN1CCN(c2cccc(OC)c2)CC1)c1ccccc1 (stereo not given),nt,1.0,-2.1,-0.6,-1.3,nt,nt
Cn1cc([N+](=O)[O-])c(C(=O)N/N=C\c2c[nH]c3ccccc23)n1,0.7,16.3*,0.1,-0.9,0.4,-0.1,2.8
O=C(Cc1cccs1)Nc1cccc(-c2nc3cc4ccccc4cc3[nH]2)c1,0.6,9.4*,2.7,13.2*,0.9,1.8,5.4
O=C(Nc1ccc(Br)cc1)c1cc2ccccn2n1,1.8,6.9*,0.9,12.5*,0.8,1.3,5.5
Cn1c(=O)c2cc(S(=O)(=O)N3CCN(c4ccccc4Cl)CC3)ccc2n(C)c1=O,nt,1.5,0.6,0.5,-1.1,nt,nt
CCOC(=O)NC(=S)Nc1ccc(OC)cc1,0.8,3.0,-0.4,0.8,-1.4,nt,nt
Cc1cccc2c(N=Nc3ccccc3)c(O)[nH]c12,5.4*,14.2*,2.4,21.9*,4.4*,2.1,21.0*
Nc1c2c(nc3sc4c(c13)CCCC4)-c1ccccc1CC2,2.7,7.6*,3.3,9.9,1.1*,1.9,11.0*
